From PubChem BioAssay
Unmarked numbers belong to inactive results. For some assays here: Measured potencies and affinities stand elsewhere. Activity calls are given as the source filed them. Unless noted, how the calls were made is not given here.

Key:
[1] = antimalarial activity against Dd2 strain (AID 2302;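 active means growth inhibition above 50% at the single 2 µM test dose, taken to imply half-maximal potency below 2 µM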;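 further: 0% = DMSO untreated growth and 100% = chloroquine plus artemisinin killed control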); conditions: P. falciparum Dd2 in RBCs, LDH growth readout, 72 h; at 2 µM; stronger effect = higher value
[2] = HepG2 cytotoxicity, primary screen, cytotoxicity control for P. falciparum antimalarial project, cell-based, ATP luminescence (AID 2303;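 active means inhibition above 50%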;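 further: 0% = DMSO wells and 100% = digitonin-killed cells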); conditions: HepG2 viability, 24-48 h, at 10 µM, stronger effect = higher value
[3] = biological target: L-lactate dehydrogenase (Plasmodium falciparum (isolate CDC / Honduras)) (UniProt Q27743); assay: PfLDH activity inhibition – cell lysate, 3D7 strain, counter-screen for P. falciparum growth inhibition project (AID 2304);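 further: 0% = vehicle and 100% = reference inhibitor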; conditions: P. falciparum 3D7 crude extract, LDH APAD/NBT absorbance; at 2 µM; stronger effect = higher value
[4] = inhibition of 3D7 malaria parasite growth – strain 3D7 (AID 2306);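 further: 0% = DMSO wells and 100% = chloroquine plus artemisinin control wells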; conditions: P. falciparum 3D7 erythrocytic growth, LDH absorbance, 72 h; at 2 µM; stronger effect = higher value
[5] = biological target: Calcium-dependent protein kinase 1 (Plasmodium falciparum (isolate 3D7)) (UniProt P62344); assay: PfCDPK1 kinase inhibitors, biochemical, TCAMS library (AID 1159585; cut-off not given, nearly all actives have IC50 up to about 0.98 µM;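 further: inhibitors leave more ATP so luminescence rises with inhibition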); conditions: recombinant PfCDPK1, Kinase-Glo ATP depletion luminescence
[6] = biological target: Plasmodium falciparum protein kinase 6 (PK6, PF3D7_1337100) (UniProt Q8IDW1); assay: PfPK6 kinase inhibitors, biochemical, TCAMS library (AID 1159586); conditions: recombinant PfPK6, Kinase-Glo ATP depletion luminescence
[7] = biological target: Protein kinase 7 (PK7), Plasmodium falciparum 3D7 (PF3D7_0213400) (UniProt Q7YTF7); assay: inhibition of Plasmodium PK7 catalytic activity – biochemical, TCAMS antimalarial set, Kinase-Glo luminescence (AID 1159587); conditions: recombinant PfPK7, Kinase-Glo ATP depletion luminescence
[8] = biological target: Calcium-dependent protein kinase 4 (Plasmodium falciparum (isolate 3D7)) (UniProt Q8IBS5); assay: PfCDPK4 kinase inhibitors, biochemical, TCAMS library (AID 1159588; cut-off not given, nearly all actives have IC50 up to about 0.91 µM); conditions: recombinant PfCDPK4, Kinase-Glo ATP depletion luminescence
Sequence of Calcium-dependent protein kinase 4 (Plasmodium falciparum (isolate 3D7)) (Q8IBS5 whole entry, looked up): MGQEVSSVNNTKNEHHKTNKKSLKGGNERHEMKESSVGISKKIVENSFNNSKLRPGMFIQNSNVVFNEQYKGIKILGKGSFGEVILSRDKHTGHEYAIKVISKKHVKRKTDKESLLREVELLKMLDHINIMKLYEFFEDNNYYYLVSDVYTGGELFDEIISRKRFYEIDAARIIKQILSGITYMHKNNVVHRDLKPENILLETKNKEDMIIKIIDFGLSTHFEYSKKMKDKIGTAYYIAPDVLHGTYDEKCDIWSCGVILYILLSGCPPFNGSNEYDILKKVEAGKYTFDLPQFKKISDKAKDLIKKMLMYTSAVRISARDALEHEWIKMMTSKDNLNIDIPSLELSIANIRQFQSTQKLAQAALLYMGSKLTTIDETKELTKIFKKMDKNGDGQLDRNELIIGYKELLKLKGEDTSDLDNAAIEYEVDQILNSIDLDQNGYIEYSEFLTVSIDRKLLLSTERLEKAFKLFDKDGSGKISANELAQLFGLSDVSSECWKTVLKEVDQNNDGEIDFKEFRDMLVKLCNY

Sequence of Protein kinase 7 (PK7), Plasmodium falciparum 3D7 (PF3D7_0213400) (Q7YTF7 1-343): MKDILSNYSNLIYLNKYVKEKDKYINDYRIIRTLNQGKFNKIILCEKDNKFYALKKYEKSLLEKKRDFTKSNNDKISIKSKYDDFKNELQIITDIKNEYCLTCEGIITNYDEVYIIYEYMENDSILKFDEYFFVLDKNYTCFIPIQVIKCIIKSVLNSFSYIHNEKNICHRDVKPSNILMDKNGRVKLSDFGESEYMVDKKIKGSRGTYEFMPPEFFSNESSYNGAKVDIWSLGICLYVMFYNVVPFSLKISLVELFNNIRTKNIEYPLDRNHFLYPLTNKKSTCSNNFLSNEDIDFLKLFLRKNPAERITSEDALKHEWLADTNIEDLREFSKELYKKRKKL
Sequence of Calcium-dependent protein kinase 1 (Plasmodium falciparum (isolate 3D7)) (P62344 whole entry, looked up): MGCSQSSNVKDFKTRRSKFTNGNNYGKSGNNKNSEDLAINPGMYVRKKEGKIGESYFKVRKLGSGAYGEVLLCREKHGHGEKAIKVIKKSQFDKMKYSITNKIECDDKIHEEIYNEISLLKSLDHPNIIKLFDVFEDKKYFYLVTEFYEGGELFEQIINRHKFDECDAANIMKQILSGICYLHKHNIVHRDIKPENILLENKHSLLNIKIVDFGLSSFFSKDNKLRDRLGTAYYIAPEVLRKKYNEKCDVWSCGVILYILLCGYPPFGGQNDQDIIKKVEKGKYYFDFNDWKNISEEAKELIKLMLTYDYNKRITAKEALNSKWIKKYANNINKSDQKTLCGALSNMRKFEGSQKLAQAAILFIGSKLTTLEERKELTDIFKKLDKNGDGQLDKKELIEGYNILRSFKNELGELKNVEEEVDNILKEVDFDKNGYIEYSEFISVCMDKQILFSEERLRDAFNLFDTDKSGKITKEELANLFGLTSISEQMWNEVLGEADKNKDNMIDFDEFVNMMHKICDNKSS
Sequence of L-lactate dehydrogenase (Plasmodium falciparum (isolate CDC / Honduras)) (Q27743 whole entry, looked up): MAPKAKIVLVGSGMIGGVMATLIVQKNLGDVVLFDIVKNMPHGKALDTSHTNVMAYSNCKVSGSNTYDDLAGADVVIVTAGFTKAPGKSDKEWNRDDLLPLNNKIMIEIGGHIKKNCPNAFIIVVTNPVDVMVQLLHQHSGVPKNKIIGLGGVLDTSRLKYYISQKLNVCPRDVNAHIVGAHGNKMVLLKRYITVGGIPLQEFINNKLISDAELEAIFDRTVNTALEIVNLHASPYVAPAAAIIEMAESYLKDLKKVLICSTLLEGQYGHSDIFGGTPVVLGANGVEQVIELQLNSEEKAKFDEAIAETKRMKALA
Sequence of Plasmodium falciparum protein kinase 6 (PK6, PF3D7_1337100) (Q8IDW1 1-305): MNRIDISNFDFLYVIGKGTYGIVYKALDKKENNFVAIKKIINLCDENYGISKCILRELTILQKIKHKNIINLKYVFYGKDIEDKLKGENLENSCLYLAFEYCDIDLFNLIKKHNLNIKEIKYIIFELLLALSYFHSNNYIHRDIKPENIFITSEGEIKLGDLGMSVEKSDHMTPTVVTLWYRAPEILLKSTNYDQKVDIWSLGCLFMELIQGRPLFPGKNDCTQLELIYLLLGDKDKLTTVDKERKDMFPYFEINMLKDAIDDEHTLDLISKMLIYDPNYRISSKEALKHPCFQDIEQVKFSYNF

| Structure (SMILES) | growth inhibition [1] | inhibition [2] | inhibition [3] [%] | growth inhibition [4] | outcome [5] | outcome [6] | outcome [7] | outcome [8] |
| --- | --- | --- | --- | --- | --- | --- | --- | --- |
| CCOC(=O)c1[nH]c(-c2ccc(Cl)cc2)nc1NC(=S)NCCCN1CCOCC1 | 33% | 22% | -4 | 92% (active) | inactive | inactive | inactive | inactive |
| CC(=O)c1c[nH]c(C(=O)Nc2ccc(-c3cn4ccccc4n3)cc2)c1 | 95% (active) | 20% | 4 | 98% (active) | inactive | inactive | inactive | inactive |
| CC1CCN(CC[C@H]2CCCN2S(=O)(=O)c2cccc(NC(=O)c3cc4ccccc4s3)c2)CC1 | 41% | 28% | 2 | 97% (active) | inactive | inactive | inactive | inactive |
| Cc1ccc(NC(=O)N2CCCN(CCCCCNC(=O)/C=C/c3ccc(Cl)c(Cl)c3)CC2)cc1 | 2% | 12% | -6 | 99% (active) | inactive | inactive | inactive | inactive |
| O=C(NCC1CCC(C(=O)NCCc2ccc(Cl)c(Cl)c2)CC1)c1ccc(O)c(-c2ccc(Cl)c(Cl)c2)c1 (stereo not given) | 12% | -5% | -1 | 94% (active) | inactive | inactive | inactive | inactive |
| CC(C)c1ccc(NC(=S)NN=Cc2ccccn2)cc1 | 98% (active) | 47% | -12 | 100% (active) | inactive | inactive | inactive | inactive |
| CCCNCc1ccc(-c2ccc(CN(CCOC)C(=O)c3cscn3)cc2)nc1 | 16% | 13% | 2 | 99% (active) | inactive | inactive | inactive | inactive |
| CCOC(=O)C1=C(C)NC2=C(C(=O)CC(C)(C)C2)C1c1ccc(Br)cc1 (stereo not given) | 66% (active) | 0% | 2 | 90% (active) | inactive | inactive | inactive | inactive |
| Cc1ccc(Cn2cnc3cc(C(=O)Nc4ccc(-c5ccc(CN(C)C)cc5)cc4)ccc3c2=O)o1 | 12% | 43% | -1 | 82% (active) | inactive | inactive | inactive | inactive |
| COc1cc(F)c2ncc(Cl)c(CCN3CCC(NCc4ccc5c(n4)NC(=O)CO5)CC3)c2c1 | 19% | 20% | -1 | 89% (active) | inactive | inactive | inactive | inactive |
| O=c1cc(NCCCNCc2cc3ccccc3s2)[nH]c2ccccc12 | -3% | 3% | -1 | 89% (active) | inactive | inactive | inactive | inactive |
| O=C(Nc1nc2ccc(Cl)cc2s1)c1csnn1 | 99% (active) | 15% | 3 | 96% (active) | inactive | inactive | inactive | inactive |
| O=C(NCCCNc1nc2ccccc2[nH]1)c1cccc(OC(F)(F)F)c1 | 27% | 12% | -2 | 102% (active) | inactive | inactive | inactive | inactive |
| COc1nc2c(CCN3CCC(NCc4ccc5c(c4)NCCO5)CC3)c(Cl)cnc2cc1F | 98% (active) | 23% | 1 | 102% (active) | inactive | inactive | inactive | inactive |
| O=C1COc2ccc(S(=O)(=O)N3CCC[C@@H]3CCN3CCC(c4c[nH]c5cnccc45)CC3)cc2N1 | 6% | -8% | 1 | 101% (active) | inactive | inactive | inactive | inactive |
| CCOc1ccc2nc(C)cc(NN=Cc3cccc(F)c3)c2c1 | 23% | -3% | 0 | 100% (active) | inactive | inactive | inactive | inactive |
| COc1ccc(CCn2c(=N)c(C(=O)NCc3ccccc3)cc3c(=O)n4cccc(C)c4nc32)cc1 | 37% | 29% | -3 | 102% (active) | inactive | inactive | inactive | inactive |
| CC(Nc1ccc2c(c1)CCC2)C(=O)Nc1cc(C(F)(F)F)ccc1N1CCOCC1 (stereo not given) | 100% (active) | -3% | -1 | 100% (active) | inactive | inactive | inactive | inactive |
| Cc1cnc(CNCc2ccc(S(=O)(=O)Nc3ccc(Oc4cccc(Cl)c4)cc3)cc2)cn1 | -1% | 4% | 7 | 97% (active) | inactive | inactive | inactive | inactive |
| CC(C)(C)c1cc(N=NC(=O)c2ccncc2)cc(C(C)(C)C)c1O | 99% (active) | 47% | 1 | 99% (active) | inactive | inactive | inactive | inactive |

| Structure (SMILES) | growth inhibition [1] | inhibition [2] | inhibition [3] [%] | growth inhibition [4] | outcome [5] | outcome [6] | outcome [7] | outcome [8] |
| --- | --- | --- | --- | --- | --- | --- | --- | --- |
| COc1ccc(Cn2ncc3c4c(N)nc(N)nc4ccc32)cc1OC | 95% (active) | 68% (active) | 3 | 94% (active) | inactive | inactive | inactive | inactive |
| O=C(NC1CCCCC1)N(Cc1cccc(-c2ccc(CNCc3ccc4c(c3)OCO4)cc2)c1)C1CCN(Cc2ccccc2)CC1 | 59% (active) | 13% | -9 | 92% (active) | inactive | inactive | inactive | inactive |
| Cc1c(C(=O)[C@@H]2C[C@H]2CN2CCC(N3CCCCC3)CC2)sc2ccccc12 | 19% | 35% | -1 | 94% (active) | inactive | inactive | inactive | inactive |
| CCCCOc1ccc(-c2nc3ccccc3[nH]2)cc1 | 82% (active) | 21% | -1 | 86% (active) | inactive | inactive | inactive | inactive |
| O=C(Nc1cccc(-c2nn3ccccc3c2-c2ccnc(Nc3ccccc3)n2)c1)c1c(F)cccc1F | 98% (active) | 69% (active) | -6 | 98% (active) | inactive | inactive | inactive | inactive |
| COc1ccc(-c2ccc(CNC(=O)c3cccc(C#N)c3)c(F)c2)cc1CN1CCCN(C)CC1 | 30% | 8% | -4 | 99% (active) | inactive | inactive | inactive | inactive |
| CN(C)C(=S)N=Nc1c(O)[nH]c2ccc(OC(F)(F)F)cc12 | 52% (active) | 36% | 3 | 93% (active) | inactive | inactive | inactive | inactive |
| COC(=O)c1ccc2c(c1)nc(Nc1cccc(F)c1)n2CC(O)c1ccccn1 (stereo not given) | 96% (active) | -7% | -1 | 99% (active) | inactive | inactive | inactive | inactive |
| Cc1cc(C2CCN(CCCCNC(=O)c3ccc(-c4ccc(C(F)(F)F)cc4)cc3)CC2)c(C)cc1OCCO | 3% | 31% | 2 | 99% (active) | inactive | inactive | inactive | inactive |
| COc1cc(Cc2cnc(N)nc2N)ccc1OCC(=O)Nc1ccc(C)cc1 | 18% | 10% | -2 | 95% (active) | inactive | inactive | inactive | inactive |
| Cn1nc(-c2cccc(CNCc3ccccc3)c2)c2cnc(NC3CCCC3)nc21 | 11% | 5% | 1 | 85% (active) | inactive | inactive | inactive | inactive |
| CN(C)Cc1ccc(-c2ccc(NC(=O)c3ccc4c(=O)n(Cc5ccoc5)cnc4c3)cc2)cc1 | 16% | 32% | 3 | 80% (active) | inactive | inactive | inactive | inactive |
| COc1ccc2nccc(N3CCCN(CCNS(=O)(=O)c4ccc5c(c4)NC(=O)CS5)CC3)c2n1 | 15% | -2% | -9 | 97% (active) | inactive | inactive | inactive | inactive |
| Cc1cccc(CCCNC(=O)CN(c2cccc(C(F)(F)F)c2)S(=O)(=O)c2ccc(C(F)(F)F)cc2)c1 | 94% (active) | 9% | 5 | 96% (active) | inactive | inactive | inactive | inactive |
| c1ccc(-n2ncc(CNCc3ccc(-c4ccc(-c5nc6ccccc6[nH]5)s4)cc3)n2)cc1 | 46% | 27% | 4 | 93% (active) | inactive | inactive | inactive | inactive |
| CCC(C)NS(=O)(=O)c1ccc2nc(Nc3ccc(C)c(Cl)c3)n(C3CCCCC3)c2c1 (stereo not given) | 98% (active) | -8% | 5 | 99% (active) | inactive | inactive | inactive | inactive |
| COc1ccc(Cl)cc1NC(=O)C(C)N1CCN(S(=O)(=O)c2ccccc2F)CC1 (stereo not given) | 66% (active) | 5% | 4 | 93% (active) | inactive | inactive | inactive | inactive |
| CN1CCC(NCc2ccc(-c3cccc(S(=O)(=O)NCC4CCCO4)c3)cc2)CC1 (stereo not given) | 0% | 8% | -1 | 90% (active) | inactive | inactive | inactive | inactive |
| COc1ccc(Cl)cc1N1CCN(CCCNC(=O)c2ccc(-c3nc4cc(Cl)c(C)cc4[nH]3)s2)CC1 | 97% (active) | -1% | 1 | 102% (active) | inactive | inactive | inactive | inactive |
| CNC(=O)c1ccc2nc(C3CC3)n(CC3CCN(S(=O)(=O)c4cccc(Cl)c4)CC3)c2c1 | 100% (active) | -6% | 3 | 100% (active) | inactive | inactive | inactive | inactive |
